Bioassay records deposited in PubChem by several laboratories.
ANO1 block – inhibitors of mouse TMEM16A calcium-activated chloride channel. HEK293 TMEM16A/YFP iodide influx fluorescence, ionomycin. normalized B-score (activity score, 25-100; higher = stronger inhibition) at 10 µM. 1.2% of 310,000 active. AID 588511;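 active = ratio plate-corrected score three or more library SD toward inhibition, starting fluorescence score within five deviations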;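 note: score derived from kinetic fluorescence span divided by baseline fluorescence per well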
PREPL inhibitor – inhibitors of human prolyl oligopeptidase-like enzyme PREPL | Q4J6C6 | recombinant PREPL, fluorescence polarization activity-based probe | 0.68% of 320,000 active | inhibition, % at 5.96 µM; in the data active = inhibition above about 43%;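 note: 0% = enzyme with DMSO and 100% = wells lacking enzyme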
Target sequence (Q4J6C6 whole entry, looked up): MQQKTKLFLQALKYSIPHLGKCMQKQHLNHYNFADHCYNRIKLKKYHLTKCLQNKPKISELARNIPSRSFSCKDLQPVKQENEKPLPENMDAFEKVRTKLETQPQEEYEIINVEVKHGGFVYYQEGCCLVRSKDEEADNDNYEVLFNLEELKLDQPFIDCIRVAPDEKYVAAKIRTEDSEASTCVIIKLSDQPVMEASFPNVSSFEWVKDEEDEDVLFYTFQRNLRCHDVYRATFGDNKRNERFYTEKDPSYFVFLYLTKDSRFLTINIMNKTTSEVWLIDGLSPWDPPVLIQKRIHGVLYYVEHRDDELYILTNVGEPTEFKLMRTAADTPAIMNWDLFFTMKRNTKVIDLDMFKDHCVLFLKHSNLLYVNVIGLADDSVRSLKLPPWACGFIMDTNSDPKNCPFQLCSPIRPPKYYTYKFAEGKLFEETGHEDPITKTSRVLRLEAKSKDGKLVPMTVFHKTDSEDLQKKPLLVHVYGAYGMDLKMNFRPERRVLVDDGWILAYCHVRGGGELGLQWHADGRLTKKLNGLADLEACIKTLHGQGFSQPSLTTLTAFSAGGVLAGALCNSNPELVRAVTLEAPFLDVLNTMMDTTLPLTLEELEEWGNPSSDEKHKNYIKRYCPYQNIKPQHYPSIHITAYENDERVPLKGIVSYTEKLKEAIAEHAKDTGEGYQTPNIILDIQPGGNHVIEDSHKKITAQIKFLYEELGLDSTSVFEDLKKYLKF
PP1 inh – blocks human PP1-alpha phosphatase, a PP5 counter-screen; P62136; purified PP1alpha, OMFP fluorescence; inhibition, % at 6.7 µM; 0.9% of 320,000 active;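 active = inhibition above the mean inhibition of all tested compounds plus 3 SD, computed separately for each screening campaign, cut at about 15% in these data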
PP5 primary – blocks human protein phosphatase 5 activity. P53041. 0.18% of 320,000 active. inhibition, % at 6.7 µM. purified PP5c, OMFP substrate fluorescence;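 active = inhibition above the campaign's mean inhibition across all tested compounds plus 3 SD, cut at about 9.5% in these data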;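 note: 0% = DMSO only and 100% = 100 µM cantharidin control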
TMEM16A act – activators or potentiators of mouse TMEM16A chloride channel. Q8BHY3. HEK293 TMEM16A/YFP-H148Q/I152L, iodide quench fluorescence; hits give low values. B-score at 10 µM. 0.3% of 340,000 active. AID 623877;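 active = fluorescence-ratio B-score plate-corrected deviation score at least 3 library SD below zero, with starting fluorescence score within 5 deviations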;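 note: channel opened by trigger with iodide after compound preincubation; score built on the fluorescence ratio of max minus min over baseline; more negative score means more quench and so TMEM16A activation or potentiation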
FID counter – fluorescent intercalator displacement, NS3 helicase counter-screen; 0.17% of 290,000 active; DNA fluorescent intercalator displacement, fluorescence; inhibition, % at 7.9 µM; AID 1845; in the data active = inhibition above about 37%;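 note: 0% = vehicle and 100% = reference compound; higher means more ethidium bromide displaced from hairpin DNA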
PP1 confirm – confirmation of human PP1 phosphatase inhibitors. inhibition, % at 6.7 µM. purified PP1alpha, OMFP substrate fluorescence. 52% of 1,900 active. shares compounds with PP1 inh;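 active = mean PP1 inhibition above a set limit taken from the earlier primary screen, cut at about 15% in these data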
PP5 inh counter – inhibits human PP5 phosphatase in PP1 counter-screen. inhibition, % at 6.7 µM. shares compounds with PP1 inh. purified PP5c, OMFP fluorescence. AID 2360. 4% of 1,900 active;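 active = mean PP5 inhibition over triplicate wells above about 9.5% taken from the earlier PP1 screen, limit read from the data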
Numbers without * were called inactive; i = inactive; / = not tested or not shown; ! = a repeat was not active. Hits are enriched below; roughly 2.7% of the tested compounds scored in any of these assays.

SMILES | ANO1 block | PREPL inhibitor | PP1 inh | PP5 primary | TMEM16A act | FID counter | PP1 confirm | PP5 inh counter
Cc1ccc(OCC(=O)Nc2nc(-c3ccccn3)cs2)c(C)c1 | i | 9 | 43* | 7 | i | / | 41* | -3
O=C(Nc1ccccc1C(=O)Nc1ccncc1)c1cccc([N+](=O)[O-])c1 | i | 4 | -2 | -1 | i | 10 | / | /
COc1ccccc1CCC(=O)OCC(=O)c1c(N)n(CC(C)C)c(=O)n(C)c1=O | i | 4 | 83* | 3 | i | / | -5 | 0
COc1cc(/C=C2/SC(=S)N(Cc3ccccc3)C2=O)ccc1OCC(=O)O | i | -13 | 20* | 2 | i | -25 | 12 | -1
O=C(O)c1c[nH]c2ccc(S(=O)(=O)N3CCN(c4ccc(F)cc4)CC3)cc2c1=O | i | -6 | 44* | 0 | i | 2 | 32* | -4
COc1cccc(C(=O)Nc2cccc(C(=O)NC3=NN(c4c(Cl)cc(Cl)cc4Cl)C(=O)C3)c2)c1 | i | 8 | 29* | 0 | i | -13 | 2 | -4
O=C(Cc1csc(NC(=O)Nc2ccc(Cl)cc2)n1)NC1CCCC1 | i | 13 | 24* | 4 | i | / | 19* | -3
Cc1ccc(NC(=S)Nc2ccc(OC(F)F)c(Cl)c2)cc1F | i | -1 | -6 | 3 | i | -1 | / | /
O=C(C1=C[C@@H]2[C@H]3C(=O)N(c4ccccc4Cl)C(=O)[C@H]3[C@@H](C(=O)c3ccc(Cl)cc3)N2C=C1)c1ccccc1 | i | -10 | 23* | 3 | / | -17 | 18* | 4
Clc1ccc(SCc2cc(N3CCOCC3)nc(-c3ccccn3)n2)cc1 | i | 7 | 24* | 1 | i | -24 | 32* | 1
Nc1cccc(Nc2nc(OC(C(F)(F)F)C(F)(F)F)nc(OC(C(F)(F)F)C(F)(F)F)n2)c1 | 100* | 15 | 18* | 19* | i | -18 | 16* | 15*
CCOc1nc(OCC)c2cnn(C)c2n1 | i | 21 | 0 | 1 | i | -5 | / | /
CCOC(=O)N1CCN(C(=O)c2ccc(CS(=O)Cc3ccc(C)cc3)o2)CC1 (stereo not drawn) | i | 15 | -2 | -1 | i | -40 | / | /
O=C(O)c1cc(-c2cccs2)nn1-c1ccc(F)cc1 | i | -1 | 19* | 0 | i | -7 | 18* | -2
COc1cc(/C=C2\Oc3cc(O)ccc3C2=O)ccc1O | i | -52 | -5 | 2 | i | / | / | /
Cc1ccc(N(C(=O)CNC(=O)c2cccs2)C(C(=O)NC2CCCC2)c2ccncc2)cc1 (stereo not drawn) | i | 0 | -2 | 3 | i | -37 | / | /
Cc1cc(OCC(=O)OCC(=O)N2c3ccccc3NC(=O)C2(C)C)ccc1Cl | / | 33 | 8 | 1 | i | / | / | /
CCn1c(=O)c(C(=O)NNC(=O)Cc2ccccc2)c(O)c2ccccc21 | i | 2 | -1 | -1 | i | -17 | / | /
COc1cccc(C(=O)Nc2ccccc2)c1 | i | 5 | 0 | 3 | i | -2 | / | /
c1cncc(-c2noc(CC3CCCCC3)n2)c1 | i | 10 | 0 | 4 | i | -3 | / | /
O=C(N/N=C/c1ccc(-c2ccc(S(=O)(=O)Nc3ncccn3)cc2)o1)c1cc2ccccc2cc1O | 100* | 27 | 21* | 3 | i | -25 | 16* | -1
Cc1ccc(C)c(N2CCN(C(=O)c3ccc(Cn4c(=S)[nH]c5ccc(N6CCOCC6)cc5c4=O)cc3)CC2)c1 | i | 21 | 30* | 3 | i | -15 | 13 | -2
C(=N\Nc1nc2ccccc2s1)/c1cccs1 | i | 42 | 7 | 2 | i | 8 | / | /
NNC(=O)Cn1c(SCc2ccccc2)nc2ccccc21 | i | 2 | 18* | 0 | i | -7 | -1 | 0
CC1(C)Oc2ccccc2OC1(O)c1ccc2ccccc2n1 (stereo not drawn) | i | 2 | -4 | -4 | i | -16 | / | /
SMILES | ANO1 block | PREPL inhibitor | PP1 inh | PP5 primary | TMEM16A act | FID counter | PP1 confirm | PP5 inh counter
Cc1cccc(-c2cc3nc(-c4ccccc4)cc(=O)n3[nH]2)c1 | i | 1 | 23* | 0 | i | -14 | 21* | 3
COc1ccccc1Nc1cc(C(=O)NCCCN2CCOCC2)c2ccccc2n1 | i | 9 | -2 | 3 | i | 19 | / | /
Cc1ccc2nc(N3C(=O)C(O)=C(C(=O)c4ccco4)C3c3ccc(C)o3)sc2c1 (stereo not drawn) | i | 35 | 26* | 2 | i | -17 | 25* | 0
CCOC(=O)C1=C(C)N=C2SC(C(=O)OC)=CC(=O)N2C1c1ccc(OC)cc1 (stereo not drawn) | i | 0 | -1 | -1 | i | -27 | / | /
CN(CC(=O)Nc1c(F)cccc1F)Cc1cccs1 | i | 2 | 0 | 4 | i | -7 | / | /
NC(=O)c1ccsc1NC(=O)COC(=O)Cc1c[nH]c2ccccc12 | i | 7 | 0 | 0 | i | / | / | /
CC1=C(C(=O)Nc2ccccc2)C(c2ccco2)C(C#N)=C(SCc2ccccc2)N1 (stereo not drawn) | i | -9 | 23* | 3 | / | -8 | 0 | -6
CC(=O)Nc1cccc(OCc2ccc(S(=O)(=O)Cc3ccccc3)cc2)c1 | i | -3 | 1 | -3 | i | -24 | / | /
Cc1ccc(C(=O)N2CCN(c3ccccc3)CC2)cc1C | i | 17 | 32* | 0 | i | -19 | 0 | -2
COc1ccc2cc(CN(CC3COCCO3)S(=O)(=O)c3ccccc3)c(=O)[nH]c2c1 (stereo not drawn) | / | / | / | / | i | -11 | / | /
Cc1cccc(C)c1NC(=O)COC(=O)c1cccc2c1C(=O)c1ccccc1C2=O | i | 1 | 0 | 4 | i | 7 | / | /
Cc1ccc(-c2ccc(S(=O)(=O)NCC3CCCO3)cc2)cc1 (stereo not drawn) | i | -24 | -6 | 0 | i | -29 | / | /
O=C(CSc1nc(O)cc(=O)[nH]1)N1c2ccccc2CCc2ccccc21 | i | 24 | 28* | 1 | i | -29 | -3 | -4
Cc1nn(-c2ccccc2)c(Cl)c1/C=N/Nc1ccc(S(=O)(=O)Nc2ccccc2C(=O)O)cc1[N+](=O)[O-] | i | 38 | 20* | 3 | i | 28 | 11 | -2
CC(=O)c1ccc(-n2c(=O)[nH]c(=O)c3c(N)c(C(=O)c4ccc(Cl)cc4)sc32)cc1 | i | -7 | 40* | -1 | i | -2 | 28* | -3
